VDR inhibitor: blocks the human vitamin D receptor | VDR-SRC2-3 peptide fluorescence polarization, 2 h | Potency, µM, inactives show max response, negative = inhibition, actives largely listed as inhibitors | 0.93% of 400,000 active; also: potency is read from the fitted curve at half-maximal effect; % is scaled to controls: 0 for no effect and ±100 for the full control effect
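The screen uses fluorescence polarization to detect compounds that interfere with recruitment of the SRC2-3 coactivator peptide to VDR; plates are read after 2 h at room temperature.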
TCR act: activates T cell receptor signaling; Potency, µM (series often up to 9.22 µM), inactives show at the highest dose activation of IL-2 secretion, hits mostly activators; primary human leukocytes, anti-CD3, IL-2 HTRF, 48 h; 330,000 tested, under 10 active; AID 504894; also: % of control where 0% means no effect
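1) Mix primary human leukocytes, a-CD3 beads and compound. 2) Incubate 48 hr. 3) Add HTRF IL-2 reagents (a-IL-2-K, a-IL-2-d2).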
FEN1 inh: human FEN1 inhibition | P39748 | 0.35% of 390,000 active | Potency, µM (highest dose often 114 µM), inactives show at the top dose activity change, negative = inhibition, hits mostly inhibitors | Recombinant FEN1 flap cleavage, fluorescence, 15 min; also: potency is read from the fitted curve at half-maximal effect; % is scaled to controls: 0 for no effect and ±100 for the full control effect; nearly all actives have a fitted effect of over 65% in size
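FEN1 at 10 nM preincubated with compounds 15 min at room temperature, then flap DNA substrate added at 50 nM final. Signal read at 0 and 15 min; concentration-response fitted with four-parameter Hill equation.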
PLK1 PBD block: PLK1 (human) polo-box domain binding inhibition; Potency, µM, for the others: max response, negative = inhibition, usual class: inhibitors; Plk1 PBD binding of FITC phosphopeptide, fluorescence polarization; P53350; 2.8% of 360,000 active; also: potency is read from the fitted curve at half-maximal effect; series mostly up to about 57 µM; % is scaled to controls: 0 for no effect and ±100 for the full control effect; nearly all actives have a fitted effect of over 65% in size
WRN helicase inh: inhibitors of human WRN helicase; WRN helicase unwinding, fluorescent forked duplex, kinetic; Potency, µM (top dose mostly 114 µM), inactives show top-dose activity change, negative = inhibition, hits mostly inhibitors; 0.46% of 360,000 active; Q14191; AID 651768; also: potency is read from the fitted curve at half-maximal effect; % is scaled to controls: 0 for no effect and ±100 for the full control effect; nearly all actives have a fitted effect of over 55% in size
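Kinetic fluorescence helicase assay: unwinding of a quenched forked DNA duplex (100 nM final) with 2 mM ATP final raises red fluorescence (525/598 nm). Compounds sat 15 min at room temperature with 20 nM WRN beforehand.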
PI5P4K alpha inh: inhibitors of human PI5P4K alpha. PI5P4Kalpha enzyme, ADP-Glo luminescence, 60 min; active compounds read low. AID 652105. max response, %. 1.2% of 330,000 active. P48426; active = max response of -50% or lower; inconclusive = between -30% and -50%; inactive = -30% or higher; also: value at the top dose of about 77 µM; % is scaled to controls: 0 for no effect and ±100 for the full control effect
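ADP-Glo luminescence end-point read after a 60 min room-temperature kinase reaction of PI5P4Kalpha plus substrate, initiated with ATP at 5 microM final. Buffer: 0.038 M HEPES pH 7.4, EGTA, 0.1% CHAPS, 5% DMSO.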
The depositor's hits bear a star; ? = inconclusive; . = no result shown; ! = a repeat was not active; [ ] = dose if it differs, or a comment. This is a sample that favours compounds with a hit; in the whole collection about 3.7% have one here. Unless noted, calls follow the shape of the dose curve; as a rule, active = well fitted curve in the direction sought with a large enough effect; inconclusive = small, poorly fitted or top-dose-only effect, or another doubt; inactive = no such curve, though single readings can be large; an effect the other way counts as inactive or inconclusive.

SMILES | VDR inhibitor | TCR act | FEN1 inh | PLK1 PBD block | WRN helicase inh | PI5P4K alpha inh
CCN(CC)CCCNC(=O)CCC(=O)NNc1nc2ccccc2c2nc(C)nn12 | 79µM*! | -2% | -8% | -3% | -18% | -5
CN1C(=O)C2CCCCN2c2ccc(C(=O)NCc3ccccc3Br)cc21 (configuration not stated) | 14% | . | -15% | . | . | .
CC1(C)Cc2c(sc3ncn4c(=S)[nH]nc4c23)CO1 | ? | -344% | 0% | 30µM* | -35% | -53*
COc1ccc(N=C2C(=O)N3c4c(cccc42)C(C)=CC3(C)C)cc1 | 50µM* | -7%[46.1 µM] | -20% | -17% | -11% | -12
CCOc1ccc(N2C(=O)CC(N(Cc3ccco3)C(=O)CC)C2=O)cc1 (configuration not stated) | -8% | 1% | -4% | 27µM* | -4% | 0
CC(C)(C)n1ncc2c(=O)n(Cc3ccc(Cl)c(C(F)(F)F)c3)cnc21 | . | . | 0% | . | . | .
Cc1c(Cl)cccc1NC(=O)C1CCN(c2ncnc3c2nc2n3CCCCC2)CC1 | 0% | . | 15% | . | . | .
CCOc1cc(/C=C2\C(=N)N3N=CSC3=NC2=O)ccc1OS(=O)(=O)c1ccccc1 | ? | . | -5% | 24µM* | -28% | ?
O=C(CSc1ccccn1)N1CCN(C(=O)CSc2ccccn2)CC1 | 3% | 0% | -9% | -5% | 2% | 3
CCOC(=O)[C@]12Cc3c(cc(OC)c(OC)c3OC)[C@H]1N(CCC(=O)OC)C(=O)c1cc(OC)ccc12 | . | . | . | 12µM* | 6% | -3
CCc1ccccc1NS(=O)(=O)c1ccc2[nH]cc(C(=O)N(CC)Cc3ccccc3)c(=O)c2c1 | 11% | . | 7% | . | . | .
CN(C(=O)c1cc2c(=O)n3ccccc3nc2n1C)c1ccccc1 | 7% | . | -2% | . | . | .
CCCCOc1ccc(CC(=O)NOC)cc1 | . | . | -4% | . | . | .
O=C(O)c1ccc2c(=O)n3c(nc2c1)/C(=C/c1ccc(Cl)cc1Cl)CC3 | 19% | -4% | -18% | 27µM* | -7% | -14
Cc1ccc(CN2CCN(/N=C/c3cc(Br)cc(Br)c3O)CC2)cc1 | ? | 3%[46.1 µM] | 15% | 17µM* | -22% | -7
C=CCNC(=O)C1CC(=O)N(c2ccc(OCC(=O)Nc3ccc(C)cc3)cc2)C1 (configuration not stated) | -1% | 1% | -17% | -1% | -16% | 1
CN(C)C(=O)c1ccc(SC(=S)NCc2ccccc2)cc1 | . | . | . | 2.7µM* | -2%[57.1 µM] | ?
CN1C(=O)/C(=C/c2ccc(O)c([N+](=O)[O-])c2)NC1=S | 8% | . | 4% | -2% | -14% | -56*
CC1CCCCC1NC(=O)/C(C#N)=C/c1ccc2c(c1)OCCO2 (configuration not stated) | -19% | -1%[46.1 µM] | -17% | 27µM* | -8% | 5
CCOc1ccc(CNc2ccc(N3CCN(Cc4ccccc4)CC3)cc2)cc1 | 1% | 5% | 9% | -13% | 6% | 5
CCOc1ccc(NC(=O)CN(C)C(=O)c2ccccc2Cc2ccccc2)cc1OCC | 1% | -8% | -16% | 9% | -5% | 13
COc1cc(/C=C2/C(=O)N(c3ccc(Br)cc3)N=C2C)cc(OC)c1OC | ? | 1% | -32% | 1.3µM* | -16% | 7
COc1cccc(-c2cc(NC=O)c3ncc(-c4cccc(C(=O)N(C)C)c4)n3c2)c1 | . | . | . | -24% | ? | -68*
Cc1[nH]n(-c2ccccc2)c(=O)c1/C=N/c1nn[nH]n1 | -18% | 6% | -10% | 24µM* | -10%[57.1 µM] | 8
Cc1ccc(CN(C)C2CCN(C)CC2)cc1 | -20% | -2% | 8% | 24µM* | 5% | -2
SMILES | VDR inhibitor | TCR act | FEN1 inh | PLK1 PBD block | WRN helicase inh | PI5P4K alpha inh
Cc1oc(=O)c(NC(=O)c2ccccc2)cc1C(=O)c1ccccc1 | 18µM* | -2% | -3% | -25% | -33% | .
CC(=O)c1c(C)[nH]c2ccc(OCC(O)CNCCc3ccccc3)cc12 (configuration not stated) | . | . | 1% | . | . | .
CC(C)(C)n1ncc2c(=O)n(Cc3ccc(SC(=O)O)cc3Cl)cnc21 | . | . | -1% | . | . | .
Fc1ccccc1N1CCN(C(c2cccs2)c2nnnn2CCc2ccccc2)CC1 (configuration not stated) | 2% | -6% | -4% | -20% | 3% | -1
CCc1ccccc1-n1c(C)nc2cc(C(=O)NCCc3ccc(Cl)cc3)ccc21 | 8% | . | -18% | . | . | .
C=CCc1cccc(C=NNC(=O)CN2CCN(Cc3ccccc3)CC2)c1O | -1% | . | . | . | . | .
CCCN(c1ccc(C(C)C)cc1)S(=O)(=O)c1ccc2c(c1)oc(=O)n2CC(=O)OCC | 2% | . | -19% | . | . | .
COc1cc(NC(=O)CN(C)Cc2cccc(F)c2)c(C)cc1[N+](=O)[O-] | ? | -5% | 6% | 27µM* | 3% | -6
CC(C)N(Cc1ccccc1)C(=O)Cn1ncc2c3ccccc3n(Cc3ccccc3)c2c1=O | 15% | . | 7% | . | . | .
Cc1cccc(NC(=O)C(=O)NCCc2csc(-c3ccc(C(F)(F)F)cc3)n2)c1C | -6% | . | 16% | . | . | .
CCCCOc1ccc(CNC(=O)CN2CCSc3ccccc32)cc1 | 12% | . | -20% | . | . | .
CCc1ccc(/C=C2\SC(=S)N(CCCC(=O)Nc3ccccc3C(=O)O)C2=O)cc1 | ? | -2% | -2% | 21µM* | ? | ?
COc1cc2nc(C#N)nc(N)c2cc1OC | . | . | 3% | . | . | .
COc1cc(-c2noc(-c3ccc(N4CCN(C)CC4)c([N+](=O)[O-])c3)n2)cc(OC)c1OC | 5% | . | -3% | . | . | .
CC(NC(=O)Cc1ccc(-c2ccccc2)cc1)c1ccccc1 (configuration not stated) | ? | -20% | 0% | 27µM* | 0% | -15
Cc1ccc2cccc(NC(=O)COc3ccccc3[N+](=O)[O-])c2n1 | 14% | . | -3% | . | . | .
Fc1ccc(Nc2c(-c3c[nH]c4ccccc34)nc3ccccn23)cc1 | -13% | . | -4% | . | . | .
COc1ccccc1CNc1nc2ccc(C)cc2n2nnnc12 | 5% | . | 5% | . | . | .
OC[C@@H](O)C(O)[C@H](O)[C@@H](O)CO (some centres not stated) | 0% | . | . | . | . | .
CC(NC(N)=O)C(=O)Nc1ccc(Cl)c(S(=O)(=O)Nc2ccc(Cl)cc2)c1 (configuration not stated) | -2% | -1% | 16% | -14% | -5% | -14
Cc1ccc(SCc2nc(-c3ccccn3)no2)cc1 | 7% | -3% | 6% | -11% | 0% | -5
COc1ccc(C(=S)Nc2ccc(C)cc2)cc1 | ? | 1% | 1% | 21µM* | -24% | -17
O=C(O)CCn1cc(/C=C\C(=O)c2ccc(Cl)cc2)c(-c2cccc(Br)c2)n1 | 50µM* | 1%[46.1 µM] | -4% | 24µM* | -11%[11.6 µM] | -15

Compound activity as filed in PubChem.
